Laboratory results taken from PubChem BioAssay (NCATS).
Where “and” joins values, the source holds several entries; their conditions need not be identical. Equal entries are not always repeated. Results filed as inconclusive are left out. Entries that show only a call come without a potency. Where a structure was tested more than once in an assay, its records may differ in their call. Calls of active or inactive are those of the source. Unless noted, calls come from the whole dose curve; as a rule, active = well fitted curve in the direction sought with a large enough effect; inconclusive = small, poorly fitted or top-dose-only effect, or another doubt; inactive = no such curve, though single readings can be large; an effect the other way counts as inactive or inconclusive.

How the values were obtained:
[1] = target: Beta-2 adrenergic receptor (Homo sapiens) (UniProt P07550); test: qHTS validation assay of beta-arrestin-biased ligands of beta2-adrenergic receptor (AID 485366)
Sequence of Beta-2 adrenergic receptor (Homo sapiens) (P07550 whole entry, looked up): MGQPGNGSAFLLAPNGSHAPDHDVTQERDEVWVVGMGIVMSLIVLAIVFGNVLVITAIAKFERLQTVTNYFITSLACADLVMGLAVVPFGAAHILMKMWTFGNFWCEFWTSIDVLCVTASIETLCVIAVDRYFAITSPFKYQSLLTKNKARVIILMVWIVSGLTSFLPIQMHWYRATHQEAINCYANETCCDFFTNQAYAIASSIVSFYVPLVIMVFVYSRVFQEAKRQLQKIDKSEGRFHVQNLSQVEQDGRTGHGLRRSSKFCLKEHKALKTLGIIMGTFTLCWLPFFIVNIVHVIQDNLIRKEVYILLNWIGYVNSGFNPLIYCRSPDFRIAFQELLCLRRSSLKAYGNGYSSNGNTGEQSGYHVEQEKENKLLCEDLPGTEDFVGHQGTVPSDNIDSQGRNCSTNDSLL
In short: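 Compound series up to 46 microM applied to beta2-AR/beta-arrestin Tango cells, 18 hr, 37 degrees C, 5% CO2. Read-out: tTA-driven luciferase luminescence, converted to %Activity; concentration-response curves assigned curve classes.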

[2] = Quantitative high throughput screen for delayed death inhibitors of the malarial parasite plastid, 96 hour incubation (AID 488745); note: nearly all actives have a fitted effect of over 70% in size; note: potency is the fitted concentration of half-maximal effect
In short: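 Readout is firefly luciferase luminescence from an integrated reporter in P. falciparum; lower signal marks inhibited growth. Cultures at 2% hematocrit and 0.1% parasitemia were treated with compound across two generations (96 h, 37 C, 5% CO2).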

[3] = Quantitative high throughput screen for delayed death inhibitors of the malarial parasite plastid, 48 hour incubation (AID 488752); note: nearly all actives have a fitted effect of over 65% in size; note: potency is the fitted concentration of half-maximal effect
In short: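 First, compound was pinned into RPMI 1640 medium containing 0.5% Albumax. Next, reporter-parasite-infected erythrocytes were added to 2% hematocrit and 0.1% parasitemia. After 48 h at 37 C under 5% CO2, luciferase detection reagent was added and luminescence read.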

[4] = target: Thioredoxin reductase 1, cytoplasmic (Rattus norvegicus) (UniProt O89049); test: qHTS Assay for Substrates of Mammalian Selenoprotein Thioredoxin Reductase 1 (TrxR1) (AID 488772);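 note: series mostly up to about 57 µM; a drop in NADPH fluorescence below the no-compound background marks a TrxR1 substrate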
Sequence of Thioredoxin reductase 1, cytoplasmic (Rattus norvegicus) (O89049 whole entry, looked up): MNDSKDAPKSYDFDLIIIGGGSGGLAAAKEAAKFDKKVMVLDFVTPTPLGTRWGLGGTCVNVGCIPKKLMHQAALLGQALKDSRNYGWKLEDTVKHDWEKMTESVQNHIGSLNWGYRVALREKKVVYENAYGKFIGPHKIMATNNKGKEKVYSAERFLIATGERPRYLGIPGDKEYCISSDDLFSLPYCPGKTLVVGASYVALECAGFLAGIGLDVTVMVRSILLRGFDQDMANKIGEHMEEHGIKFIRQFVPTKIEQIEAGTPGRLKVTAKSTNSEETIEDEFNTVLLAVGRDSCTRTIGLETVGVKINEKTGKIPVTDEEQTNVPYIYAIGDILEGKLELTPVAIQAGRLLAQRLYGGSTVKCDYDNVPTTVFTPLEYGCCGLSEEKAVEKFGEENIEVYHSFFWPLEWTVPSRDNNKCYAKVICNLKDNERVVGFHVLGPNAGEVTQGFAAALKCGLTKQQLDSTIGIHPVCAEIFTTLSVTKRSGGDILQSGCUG
In short: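 In this dual-purpose format, potential substrates are identified from the first fluorescence read after selenite addition, not from the 8-minute delta. Rat enzyme is preincubated with NADPH and then with compound at ~22 deg C.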

[5] = target: Thioredoxin reductase 1, cytoplasmic (Rattus norvegicus) (UniProt O89049); test: qHTS Assay for Inhibitors of Mammalian Selenoprotein Thioredoxin Reductase 1 (TrxR1) (AID 488773); settings: Potency: inhibition;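 note: drop in NADPH fluorescence over an 8 min run after selenite addition; series mostly up to about 57 µM; nearly all actives have a fitted effect of over 40% in size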
In short: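 Inhibition is scored from the loss of NADPH fluorescence between first and last reads of an 8-min kinetic run. Selenite (400 uM) was the substrate, added after 15 min compound preincubation at room temperature.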

[6] = target: Flap endonuclease 1 (Homo sapiens) (UniProt P39748); test: qHTS Validation Assay for the Inhibitors of Human Flap endonuclease 1 (FEN1) (AID 488816)
Sequence of Flap endonuclease 1 (Homo sapiens) (P39748 whole entry, looked up): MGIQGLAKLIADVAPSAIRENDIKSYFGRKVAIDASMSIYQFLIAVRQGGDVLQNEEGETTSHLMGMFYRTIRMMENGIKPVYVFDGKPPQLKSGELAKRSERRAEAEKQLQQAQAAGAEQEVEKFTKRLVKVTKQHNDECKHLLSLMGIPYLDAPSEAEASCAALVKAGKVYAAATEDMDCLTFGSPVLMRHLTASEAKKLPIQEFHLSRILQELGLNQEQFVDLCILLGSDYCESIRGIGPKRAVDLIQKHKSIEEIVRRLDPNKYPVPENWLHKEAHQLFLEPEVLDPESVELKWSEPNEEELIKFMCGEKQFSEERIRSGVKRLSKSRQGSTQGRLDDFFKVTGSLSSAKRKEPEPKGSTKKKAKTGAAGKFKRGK
In short: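 qHTS format: compounds and 10 nM FEN1 incubated 15 min at room temperature before adding 50 nM substrate. Cleavage followed by reads at 0 and 15 min; normalized data fitted to a four-parameter Hill curve.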

[7] = target: M-phase phosphoprotein 8 (Homo sapiens) (UniProt Q99549); test: qHTS Validation Assay for Inhibitors for MPP8 Chromodomain Interactions with Methylated Histone Tails (AID 488949); note: nearly all actives have a fitted effect of over 55% in size; note: potency is the fitted concentration of half-maximal effect
In short: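 Disruption of the preformed MPP8–trimethyl-H3K9 peptide complex (both 50 nM, 30 min, RT) is measured after 30 min compound exposure, using AlphaScreen proximity beads; aurintricarboxylic acid titration serves as plate control.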

[8] = target: Chromobox protein homolog 1 (Homo sapiens) (UniProt P83916); test: qHTS Validation Assay for Inhibitors of HP1-beta Chromodomain Interactions with Methylated Histone Tails (AID 488953); note: nearly all actives have a fitted effect of over 50% in size; note: potency is the fitted concentration of half-maximal effect
Sequence of Chromobox protein homolog 1 (Homo sapiens) (P83916 whole entry, looked up): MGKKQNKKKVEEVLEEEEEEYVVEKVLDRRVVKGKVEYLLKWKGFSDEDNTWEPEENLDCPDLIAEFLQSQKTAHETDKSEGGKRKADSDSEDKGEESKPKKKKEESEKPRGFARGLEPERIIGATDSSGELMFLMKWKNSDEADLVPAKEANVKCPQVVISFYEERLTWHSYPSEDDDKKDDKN
In short: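 Disruption of preformed HP1-beta:H3K9me3 peptide complexes (both 50 nM, PBS pH 7.4 with 0.01% Tween-20) is measured by AlphaScreen after 30 min compound exposure at room temperature, using streptavidin donor and nickel chelate acceptor beads at 10 ug/mL final.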

[9] = target: Methanococcus maripaludis chaperonin (MmCpn) (UniProt Q6LX38); test: High-Throughput Screening for Modulators of Cytosolic Chaperonin Activity: MmCpn Primary Screen (AID 488978);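 note: 50 nM MmCpn enzyme hydrolysing 30 µM ATP at 37 °C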
In short: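 Measures ATPase turnover of the M. maripaludis chaperonin (50 nM final) against 30 uM ATP over 10 min at 37C, with compound added 5 min beforehand at room temperature. ADP is quantified by HTRF immunodetection.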

[10] = target: Transient receptor potential cation channel subfamily V member 1 (Homo sapiens) (UniProt Q8NER1); test: HTS Assay for Compounds that Act as Enhancers of the Vanilloid Receptor 1 (AID 488979)
Sequence of Transient receptor potential cation channel subfamily V member 1 (Homo sapiens) (Q8NER1 whole entry, looked up): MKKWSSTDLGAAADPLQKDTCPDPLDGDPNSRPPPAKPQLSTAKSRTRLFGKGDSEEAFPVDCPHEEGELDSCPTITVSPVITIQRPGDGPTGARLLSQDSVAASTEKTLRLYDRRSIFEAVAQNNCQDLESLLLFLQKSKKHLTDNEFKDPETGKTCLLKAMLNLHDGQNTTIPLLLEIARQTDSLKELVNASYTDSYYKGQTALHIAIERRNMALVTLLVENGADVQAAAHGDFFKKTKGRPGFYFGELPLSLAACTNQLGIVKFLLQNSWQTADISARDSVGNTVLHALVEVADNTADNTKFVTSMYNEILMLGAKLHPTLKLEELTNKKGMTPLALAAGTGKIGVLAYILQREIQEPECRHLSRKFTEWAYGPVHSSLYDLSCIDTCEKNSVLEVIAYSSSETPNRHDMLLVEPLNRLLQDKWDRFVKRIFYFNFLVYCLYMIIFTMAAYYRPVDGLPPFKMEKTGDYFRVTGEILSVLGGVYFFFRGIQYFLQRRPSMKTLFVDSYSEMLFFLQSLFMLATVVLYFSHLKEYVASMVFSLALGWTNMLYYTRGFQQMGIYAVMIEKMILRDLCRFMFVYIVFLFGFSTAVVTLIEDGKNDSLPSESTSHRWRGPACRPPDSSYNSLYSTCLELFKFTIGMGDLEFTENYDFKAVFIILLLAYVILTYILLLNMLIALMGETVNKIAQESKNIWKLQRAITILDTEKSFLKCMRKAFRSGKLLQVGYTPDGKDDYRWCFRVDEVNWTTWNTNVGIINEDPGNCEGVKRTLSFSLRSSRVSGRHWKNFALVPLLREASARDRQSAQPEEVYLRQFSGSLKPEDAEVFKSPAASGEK
In short: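 Calcium influx kinetics via Fluo-8 (480/520 nm) in TRPV1-expressing cells, 2000/well cultured overnight at 35.5C. Compound-alone read 3 min (agonist phase), followed by EC20 capsaicin challenge for 2 min (enhancer phase).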

[11] = target: Thyrotropin receptor (Homo sapiens) (UniProt P16473); test: qHTS Assay for Antagonists of the Thyroid Stimulating Hormone Receptor (AID 488980); note: series mostly up to about 58 µM
In short: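 Cells expressing human TSHR (HEK293) are dispensed in HBSS/HEPES containing 70 uM RO 20-1724, compound is added, then TSH at EC80 (4 nM final). Antibody in lysis buffer follows, 30 minutes at room temperature before HTRF detection.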

[12] = target: D(1A) dopamine receptor (Homo sapiens) (UniProt P21728); test: HTS Assay for Allosteric Agonists of the Human D1 Dopamine Receptor: Primary Screen for Agonists (AID 488981)
Sequence of D(1A) dopamine receptor (Homo sapiens) (P21728 whole entry, looked up): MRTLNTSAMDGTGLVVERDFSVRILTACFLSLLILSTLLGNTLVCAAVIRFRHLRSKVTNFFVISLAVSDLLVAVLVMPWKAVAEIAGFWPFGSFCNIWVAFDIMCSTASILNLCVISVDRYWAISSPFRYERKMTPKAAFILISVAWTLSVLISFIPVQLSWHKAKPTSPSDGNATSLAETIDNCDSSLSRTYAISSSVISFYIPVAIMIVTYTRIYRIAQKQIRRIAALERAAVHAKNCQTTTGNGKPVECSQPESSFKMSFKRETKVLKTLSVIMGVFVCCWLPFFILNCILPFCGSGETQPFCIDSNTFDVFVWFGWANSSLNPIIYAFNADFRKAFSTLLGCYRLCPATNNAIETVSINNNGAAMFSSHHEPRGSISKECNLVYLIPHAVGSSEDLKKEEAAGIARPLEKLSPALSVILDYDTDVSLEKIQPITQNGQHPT
In short: (§1)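 Calcium flux in an inducible, force-coupled HEK293 Trex D1 line (overnight at 30 C): agonist mode is the 180 s kinetic read after compound; potentiator mode is the following 180 s read after dopamine at EC20.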

[13] = target: D(1A) dopamine receptor (Homo sapiens) (UniProt P21728); test: HTS Assay for Allosteric Agonists of the Human D1 Dopamine Receptor: Primary Screen for Antagonists (AID 488983);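 note: calcium flux response to an EC80 dopamine challenge measured with no-wash dye; nearly all actives have a fitted effect of over 65% in size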
In short: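 Kinetic fluorescence at 1 cycle/sec tracked intracellular calcium in force-coupled, tetracycline-inducible HEK293 T-REx D1 cells. Loss of response to an EC80 dopamine dose, given 180 s after compound, marked antagonists.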

[14] = Validation screen for small molecules that induce genotoxicity in human embryonic kidney (HEK293T) cells expressing luciferase-tagged ELG1 (AID 493106)
In short: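 Cells were dispensed at 2,000 per well, then 23 nL compound or DMSO was pinned in. After 16 hr at 37 °C and 5% CO2, ONE-Glo reagent was added. Luciferase activity was measured following 30 min at room temperature.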

[15] = target: ATPase family AAA domain-containing protein 5 (Homo sapiens) (UniProt Q96QE3); test: Validation screen for small molecules that inhibit ELG1-dependent DNA repair in human embryonic kidney (HEK293T) cells expressing luciferase-tagged ELG1 (AID 493107);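 note: cells co-treated with the DNA-damaging agent 5-fluorouridine alongside compound; series mostly up to about 46 µM; inhibitors lower the ELG1-luciferase luminescence signal; nearly all actives have a fitted effect of over 70% in size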
Sequence of ATPase family AAA domain-containing protein 5 (Homo sapiens) (Q96QE3 whole entry, looked up, the tested form may be a part): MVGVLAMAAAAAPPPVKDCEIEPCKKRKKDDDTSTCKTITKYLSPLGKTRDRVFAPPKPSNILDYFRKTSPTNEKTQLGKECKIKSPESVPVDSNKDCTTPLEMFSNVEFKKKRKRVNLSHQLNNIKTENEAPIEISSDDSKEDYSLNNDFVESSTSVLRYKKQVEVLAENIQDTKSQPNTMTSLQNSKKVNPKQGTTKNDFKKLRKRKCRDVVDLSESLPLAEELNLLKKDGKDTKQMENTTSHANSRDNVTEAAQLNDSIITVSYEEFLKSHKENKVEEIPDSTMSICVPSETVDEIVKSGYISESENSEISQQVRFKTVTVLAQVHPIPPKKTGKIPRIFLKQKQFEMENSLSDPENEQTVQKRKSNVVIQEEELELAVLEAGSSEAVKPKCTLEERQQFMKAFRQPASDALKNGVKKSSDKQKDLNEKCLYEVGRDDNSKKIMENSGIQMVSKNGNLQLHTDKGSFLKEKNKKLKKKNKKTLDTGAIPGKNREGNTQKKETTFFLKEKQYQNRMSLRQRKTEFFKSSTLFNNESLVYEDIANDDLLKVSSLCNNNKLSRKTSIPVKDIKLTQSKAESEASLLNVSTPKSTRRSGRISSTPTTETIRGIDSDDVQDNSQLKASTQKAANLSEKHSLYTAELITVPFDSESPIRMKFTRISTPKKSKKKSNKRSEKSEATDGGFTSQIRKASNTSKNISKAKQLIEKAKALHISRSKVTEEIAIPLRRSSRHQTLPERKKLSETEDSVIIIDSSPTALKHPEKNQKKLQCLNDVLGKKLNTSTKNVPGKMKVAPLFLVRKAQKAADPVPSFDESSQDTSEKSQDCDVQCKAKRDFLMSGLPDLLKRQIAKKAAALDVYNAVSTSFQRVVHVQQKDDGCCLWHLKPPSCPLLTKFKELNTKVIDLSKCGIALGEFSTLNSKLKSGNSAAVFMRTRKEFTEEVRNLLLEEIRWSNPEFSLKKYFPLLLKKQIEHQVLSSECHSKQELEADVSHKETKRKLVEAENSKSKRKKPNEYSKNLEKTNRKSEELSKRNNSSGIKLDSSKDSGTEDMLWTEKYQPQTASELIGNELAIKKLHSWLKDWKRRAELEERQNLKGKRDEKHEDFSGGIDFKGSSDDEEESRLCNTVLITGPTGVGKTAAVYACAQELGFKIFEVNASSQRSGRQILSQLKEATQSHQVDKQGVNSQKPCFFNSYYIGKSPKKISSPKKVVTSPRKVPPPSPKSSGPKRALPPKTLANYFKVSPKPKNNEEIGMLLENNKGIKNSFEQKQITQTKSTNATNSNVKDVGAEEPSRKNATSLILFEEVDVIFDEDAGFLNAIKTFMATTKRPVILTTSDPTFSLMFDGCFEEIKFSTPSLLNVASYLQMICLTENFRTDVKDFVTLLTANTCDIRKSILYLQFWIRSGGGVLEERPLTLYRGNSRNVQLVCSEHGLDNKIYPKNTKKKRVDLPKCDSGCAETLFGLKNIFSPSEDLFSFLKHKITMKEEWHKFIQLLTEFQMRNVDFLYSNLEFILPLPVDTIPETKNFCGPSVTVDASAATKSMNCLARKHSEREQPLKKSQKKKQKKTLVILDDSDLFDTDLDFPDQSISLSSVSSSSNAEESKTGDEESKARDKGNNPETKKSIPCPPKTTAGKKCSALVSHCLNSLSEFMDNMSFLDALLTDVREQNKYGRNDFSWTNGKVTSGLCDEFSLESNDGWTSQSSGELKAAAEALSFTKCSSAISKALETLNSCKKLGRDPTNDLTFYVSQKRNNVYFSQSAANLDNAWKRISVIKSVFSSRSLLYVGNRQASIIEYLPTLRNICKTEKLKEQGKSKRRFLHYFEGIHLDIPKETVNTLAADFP
In short: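 Cells are dispensed in 1536-well format, then 5-fluorouridine and compound are pinned in. After a 16 hr incubation at 37 °C and 5% CO2, ONE-Glo is added and luciferase measured on a CCD imager.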

[16] = target: Thyrotropin-releasing hormone receptor (Homo sapiens) (UniProt P34981); test: qHTS for Small Molecule Agonists and Allosteric Enhancers of Human TRH Receptor: Validation Screen for Agonists (AID 493127;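 active = calcium activation more than 3 SD above the typical response in the agonist read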;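 note: intracellular calcium rise by fluo-8 fluorescence before TRH EC20 addition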); settings: TRH receptor agonist cell assay; at 2 µM; stronger effect = higher value
Sequence of Thyrotropin-releasing hormone receptor (Homo sapiens) (P34981 whole entry, looked up): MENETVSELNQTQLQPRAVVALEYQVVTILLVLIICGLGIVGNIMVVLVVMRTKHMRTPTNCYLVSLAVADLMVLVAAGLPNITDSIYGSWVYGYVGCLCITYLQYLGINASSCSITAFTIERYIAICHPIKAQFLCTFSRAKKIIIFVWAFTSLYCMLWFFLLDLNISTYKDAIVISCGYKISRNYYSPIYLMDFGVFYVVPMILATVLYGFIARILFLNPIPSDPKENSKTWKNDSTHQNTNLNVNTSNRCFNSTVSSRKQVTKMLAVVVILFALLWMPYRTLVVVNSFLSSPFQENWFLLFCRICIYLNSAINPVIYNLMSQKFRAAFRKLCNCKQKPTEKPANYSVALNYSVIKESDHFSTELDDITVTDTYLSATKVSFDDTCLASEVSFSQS
In short: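 Compounds are added by online pintool to dye-loaded TRHR cells while fluorescence is recorded every second. A rise in calcium signal during the agonist read marks activation; a later 10 nM TRH addition (EC20) serves the separate enhancer mode.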

[17] = target: D(1A) dopamine receptor (Homo sapiens) (UniProt P21728); test: HTS Assay for Allosteric Agonists of the Human D1 Dopamine Receptor: Primary Screen for Potentiators (AID 488982)
In short: as §1

Structure (SMILES)	outcome [1]	Potency [2]	Potency [3]	outcome [4]	Potency [5]	Potency [6]	Potency [7]	Potency [8]	outcome [9]	outcome [10]	outcome [11]	Potency [12]	Potency [13]	Potency [14]	Potency [15]	activation [16]	Potency [17]
CCCCCCCCCCC/C=C\C(C)(C)/C=C\CCCC(=O)O	inactive	inactive	inactive	inactive	inactive	inactive	inactive	inactive	inactive	inactive	inactive	inactive	inactive	inactive	inactive	0.562% (inactive)	
O=C(O)C1=CCCN(CCON=C(c2ccccc2)c2ccccc2)C1	inactive	inactive	inactive	inactive	inactive	inactive	inactive		inactive		inactive	inactive	inactive	inactive	inactive	-3% (inactive)	inactive
Nc1ncnc2c1ncn2C1CCCO1 (stereo not drawn)	inactive	inactive	inactive	inactive	inactive	inactive	inactive	6 nM (active)	inactive	inactive	inactive	inactive	inactive	inactive	inactive		
CCCn1c(=O)c2c(ncn2C)n(CCC)c1=O	inactive	inactive	inactive	inactive	inactive	inactive	inactive	inactive	inactive	inactive	inactive	inactive	inactive	inactive	inactive	0.5% (inactive)	
NC(N)=NC(N)=Nc1ccccc1	inactive	inactive	inactive	inactive	inactive	inactive	inactive	inactive	inactive	inactive	inactive	inactive	inactive	inactive	inactive	0.75% (inactive)	
Cn1cc(C(=O)OCC2CCN(CCNS(C)(=O)=O)CC2)c2ccccc21	inactive	inactive	inactive	inactive	inactive	inactive	inactive	inactive	inactive		inactive	inactive	inactive	inactive	inactive	0.688% (inactive)	inactive
COc1cc(CC(=O)O)ccc1O	inactive	inactive	inactive	inactive	inactive		inactive	6 nM (active)	inactive	inactive	inactive	inactive	inactive				inactive
COC(=O)C(N)Cc1ccc(Cl)cc1 (stereo not drawn)	inactive	inactive	inactive	inactive	inactive	inactive	inactive	6.7 nM (active)	inactive		inactive	inactive	inactive	inactive		-2.56% (inactive)	inactive
COc1cccc(OC)c1OCCNCC1CSc2ccccc2O1 (stereo not drawn)	inactive	inactive	inactive	inactive	inactive	inactive	inactive	inactive	inactive	inactive	inactive	inactive		inactive	inactive	-3.81% (inactive)	
O=c1ccn([C@@H]2O[C@H](COP(=O)(O)OP(=O)(O)O)[C@@H](O)[C@H]2O)c(=O)[nH]1	inactive	inactive	inactive	inactive	inactive	inactive	inactive	inactive	inactive	inactive	inactive	inactive	inactive	inactive		0.188% (inactive)	
Cc1ccc([N+](=O)[O-])cc1S(=O)(=O)N(C)C	inactive	inactive	inactive	inactive	inactive	inactive	inactive	inactive	inactive	inactive	inactive	inactive	inactive	inactive	inactive	1.19% (inactive) and 0.125% (inactive)	
Nc1ncnc2c1c(-c1ccc(Oc3ccccc3)cc1)cn2C1CCCC1	inactive	7.38 µM (active)	9.28 µM (active)	inactive	inactive	inactive			inactive	inactive	inactive	inactive		inactive			
NCCCCN	inactive	inactive	inactive	inactive	inactive	inactive	inactive	inactive	inactive		inactive	inactive	inactive	inactive	inactive		inactive
COC1(C2=NCCN2)COc2ccccc2O1 (stereo not drawn)	inactive	inactive	inactive	inactive	inactive	inactive	inactive		inactive		inactive	inactive		inactive	inactive	1.62% (inactive)	inactive
O=C(O)c1ccccc1Nc1cccc(OCc2ccc3ccccc3n2)c1	inactive	inactive	inactive	inactive	inactive	inactive	39.8 µM (active) and inactive		inactive	inactive	inactive	inactive		inactive	inactive	-5.56% (inactive)	
CC(C)C[C@H](NC(=O)C1OC1C(=O)O)C(=O)NCCCCN=C(N)N (stereo partly drawn)	inactive	2.33 µM (active)	5.86 µM (active)	inactive	inactive	inactive	inactive	6 nM (active)	inactive		inactive	inactive	inactive	inactive	inactive	0% (inactive)	inactive
CCCCCCC/C=C\CCCCCCCCC(=O)O	inactive	inactive	inactive	inactive	inactive	inactive	inactive	inactive	inactive	inactive	inactive	inactive	inactive	inactive	inactive		
